# Results published in PubChem BioAssay (NCI).
# Values joined by “and” are separate entries in the source; they are usually repeats but may differ in a detail not shown here. Equal entries are not always repeated. This is part of a sample that, as a whole, favours compounds with a hit. Of some 83,000 tested, about 20% had one in any assay.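 The test compound was applied at a single concentration to cells in 96-well plates for 48 hours, and percent growth was recorded.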 A number with no mark means an inactive call. Where a SMILES comes first, the peptide text is derived from it.
# Test system: NCI-H460 lung
# Assay: NCI-60 one-dose screen, 48 h (100 = growth as untreated, 0 = no growth, -100 = all killed)
# Conditions: 10 µM unless noted
# Procedure: Growth inhibition of the NCI-H460 human Non-Small Cell Lung tumor cell line is measured as a screen for anti-cancer activity. Cells are grown in 96 well plates and exposed to the test compound for 48 hours. Compounds are tested at a single concentration, which is 10^-5 M for most compounds. The reported endpoint is percent growth (GI% or GIPRCNT), where numbers from 0 - 100% represent growth inhibition, and numbers from -100% - 0 represent cell death. For example, a value of 40 represents 60% growth inhibition. A value of 0 means no net growth occurred over the course of the experiment. A value of -40 indicates 40% of cells at the beginning of the experiment died by the end of the experiment. A value of -100 means all cells are dead at the end of the experiment.
# NCI-60 Human Tumor Cell Lines Screen was performed using the standard one-dose NCI protocol, which is described in more detail at https://dtp.cancer.gov/discovery_development/nci-60/default.htm.
# Compounds with GIPRCNT values below 10 were considered active. Activity score was based on GIPRCNT using the following formula: […]
# Score is 0 for GIPRCNT values of 100 or above, 50 for GIPRCNT values of 0, and 100 for GIPRCNT values of -100.
row,SMILES,growth
1,Oc1ccc(Cc2ccccc2Cl)c(O)c1,101%
2,COc1ccc(Nc2ccc3ccccc3c2)cc1,94.1%
3,NC(Cc1ccccc1)C(=O)NC(Cc1ccccc1)C(=O)O (stereo not drawn) (H-Phe-Phe-OH; configuration not given here),104%
4,COc1cc(C(O)C2C(=O)OCC2C2(c3ccc4c(c3)OCO4)SCCCS2)cc(OC)c1OC (stereo not given),107%
5,COc1ccc(C(=O)CC(c2ccccc2)C(C#N)c2ccccc2)cc1 (stereo not given),92.8%
6,O=[N+]([O-])c1cccc(SSc2cccc([N+](=O)[O-])c2)c1,109%
7,Cl,107%
8,O=c1[nH]cnc2c1ncn2C1OC(CO)C(O)C1O (stereo not given),109% and 122% and 106%
9,ClCCOCCOc1ccc(C2CCCCC2)cc1,106%
10,N#CC(C#N)N=Nc1cc(Cl)ccc1Cl,102%
11,CC1CCC2(OC1)OC1CC3C4CC=C5CC(O)CCC5(C)C4CCC3(C)C1C2C (stereo not given),103%
12,O=C(O)CCCl,106%
13,CCCCCCCCCCNC(=O)CI,101%
14,Cc1cc2ccccc2cn1,107% and 108%
15,CC[C@H](CC[C@@H](C)[C@H]1CC[C@H]2[C@@H]3CC=C4C[C@@H](O)CC[C@]4(C)[C@H]3CC[C@]12C)C(C)C,105% and 107%
16,c1ccc2c(c1)OC1OC2Oc2ccccc21,99.4%
17,CC(=O)OC(C)C(=O)NCC(C)O (stereo not given),98.2%
18,CC(C)C(C)(C)c1ccc(O)cc1,104%
19,Nc1cc(N)c(N)cc1N,96.8%
20,CC(=O)NCC(=O)c1ccc([N+](=O)[O-])cc1,104%

row,SMILES,growth
1,CCc1cc(C)cc(O)c1,110%
2,NC(Cc1c[nH]c2ccccc12)C(=O)O (stereo not given),105% and 101%
3,OCC1OC(O)C(O)C(O)C1O (stereo not given),100%
4,C/C(=C\c1ccccc1)c1ccccn1,105%
5,OC1COC(OCc2ccccc2)C(O)C1O (stereo not given),106%
6,O=C(O)/C=C\C(=O)Nc1cccc2ccccc12,101% and 111%
7,O=CN1CCCCC1,112%
8,CC(C)NCC(O)c1ccc(O)c(O)c1 (stereo not given),108% and 101% and 105%
9,O=C(/C=C/c1ccccc1)c1ccccc1,93.1%
10,CCCCCCCCCCCCCCCc1ccc(N)c(OC2OC(CO)C(O)C(O)C2O)c1 (stereo not given),102%
11,Nc1nc(N)c2[nH]cnc2n1,96.2%
12,O=C1OC(c2ccccc2)=N/C1=C\c1ccccc1,103%
13,O=C1C=C(Nc2ccccc2)c2ccccc2C1=O,14.5% and 93.2%
14,CN(C)CC1CCCCCC(CN(C)C)C1=O (stereo not given),106%
15,O=C(CO)C(O)C(O)C(O)C(O)CO (stereo not given),109% and 108%
16,CC1(C)COC(=S)N1,113%
17,Cc1ccc(S(=O)(=O)c2ccccc2)cc1,20.7%
18,Cc1cc(-c2cc(C)c(O)c(C)c2)cc(C)c1O,102%
19,O=c1n(CC2CO2)c(=O)n(CC2CO2)c(=O)n1CC1CO1 (stereo not given),19.2%
20,N#CC(C#N)N=Nc1ccc(Cl)cc1,91%
